Assay outcomes (PubChem)
The list is not random: actives were taken first. Their share in the collection is about 2.9%.
HEK293 tox: qHTS of GLP-1 Receptor Inverse Agonists: Cytotox Screen; HEK293 cAMP-luciferase reporter cells, luminescence, 24 h; Potency, µM (doses to about 38.3 µM), most hits filed as inhibitors; 410,000 tested, 0.13% active; AID 624418, 2012;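 further: loss of luciferase light is scored as toxicity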
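Quantitative HTS format, 1536 wells, 200 cells/uL seeded. Compounds: 23 nL, 24 h, 37 °C. Detection: luciferase reagent, luminescence at 12 min RT; decreased signal taken as cytotoxic.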
GLP-1R agonist: qHTS of GLP-1 Receptor Agonists. 380,000 tested, 0.007% active. Potency, µM (series often up to 45.6 µM), most hits filed as activators. AID 624172, 2012. HEK293 GLP-1R CRE-luciferase, luminescence, 4-6 h; cells express a hypersensitive GLP-1R form. Glucagon-like peptide 1 receptor (Homo sapiens), P43220
Target sequence (P43220 whole entry, looked up): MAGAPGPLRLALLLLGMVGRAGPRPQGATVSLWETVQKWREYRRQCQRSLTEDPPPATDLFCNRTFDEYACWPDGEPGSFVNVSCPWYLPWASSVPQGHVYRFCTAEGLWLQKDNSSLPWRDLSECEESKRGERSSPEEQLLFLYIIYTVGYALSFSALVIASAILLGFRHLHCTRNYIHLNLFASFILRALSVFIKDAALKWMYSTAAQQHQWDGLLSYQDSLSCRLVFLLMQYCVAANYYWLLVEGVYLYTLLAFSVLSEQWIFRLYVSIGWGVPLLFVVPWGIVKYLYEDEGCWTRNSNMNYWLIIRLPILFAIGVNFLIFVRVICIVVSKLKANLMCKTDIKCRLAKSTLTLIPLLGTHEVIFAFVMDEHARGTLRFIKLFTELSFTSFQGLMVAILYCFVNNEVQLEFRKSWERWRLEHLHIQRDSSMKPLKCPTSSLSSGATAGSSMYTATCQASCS
LDHA inh: qHTS assay for inhibitors of human lactate dehydrogenase. L-lactate dehydrogenase A chain (Homo sapiens), P00338. purified LDHA, NADH/diaphorase-resazurin fluorescence; active compounds read low. activity change, % (values are at about 110 or 230 µM). 480,000 tested, 0.15% active. AID 1347041, 2019; in the data active means activity change below about -30%; inconclusive means mostly about -25% to -30%
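Resorufin fluorescence (ex540/em590), read at 0 and 20 min after diaphorase/resazurin addition, reports the NADH left after a 5 min room-temperature reaction of 2 nM human LDH5 with 0.06 mM NADH and 0.2 mM pyruvate.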
ClpP mod: qHTS Assay for Activators of ClpP; 340,000 tested, 1.9% active; ATP-dependent Clp protease proteolytic subunit (Bacillus subtilis (strain 168)), P80244; Potency, µM (top dose mostly 57.5 µM); purified B. subtilis ClpP, FRET peptide cleavage, 20 min; active means well fitted falling curve with a large enough effect; inconclusive means small, poorly fitted or top-dose-only effect; inactive means no such curve, though single readings can be large or run the other way; further: the source files actives as falling curves though it sought activators and does not explain the sign; nearly all actives have a fitted effect of over 65% in size
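FRET quenching reversal measured ClpP activation: 10 microg/mL B. subtilis ClpP at pH 8 with the FRET-FV decapeptide, read at 430 nm after 320 nm excitation. The 20-min minus 0-min signal was scaled between DMSO/no-enzyme wells and ADEP (5.8 microM final).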
GLP1R inv ag: qHTS of GLP-1 Receptor Inverse Agonists (Inhibition Mode). AID 624417, 2012. Glucagon-like peptide 1 receptor (Homo sapiens), P43220. HEK293 GLP-1R CRE-luciferase, luminescence, 24 h; GLP-1R form is constitutively active. Potency, µM (titrated, usually from 38.3 µM), hits mostly inhibitors. 410,000 tested, 1.6% active; further: nearly all actives have a fitted effect of over 55% in size
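Using stably transfected HEK293 (constitutively active GLP-1R, cAMP-luciferase reporter), compounds were incubated 24 hr and luciferase measured by luminescence.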
p53 reactivator: qHTS assay for re-activators of p53 using a Luc reporter. H1299 p53-A138V BP100-luciferase reporter, luminescence, 24 h. Potency, µM (highest dose often 92.2 µM), usual class: activators. 320,000 tested, 0.063% active. AID 504706, 2011; further: nearly all actives have a fitted effect of over 45% in size
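H1299 (p53-null), stable ts p53-A138V + BP100-Luc; 1000 cells/well, Opti-MEM/10% FBS; cpd 4 pt, 1:5; 24 h, 37 deg C, 5% CO2; detection reagent 10 min RT; luminescence.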
Each line names hits and unclear results; the compound was inactive in the other large screens. Unless noted, the call rests on the fitted dose curve; in most records, active means well fitted curve in the direction sought with a large enough effect; inconclusive means small, poorly fitted or top-dose-only effect, or another doubt; inactive means no such curve, though single readings can be large; an effect the other way counts as inactive or inconclusive.

Cc1ccc(NC(=O)N(Cc2cn(C)c3ccccc23)C2CCCCC2)cc1C	none (no result: p53 reactivator)
O=C(Nc1nnc(-c2ccco2)s1)C1CCN(S(=O)(=O)c2ccc(Cl)cc2)CC1	ClpP mod inconclusive
COc1ccc(Cl)cc1NC(=O)CN(C(=O)c1ccco1)C1CCCCC1	GLP1R inv ag 10µM
O=C(NCc1cccs1)Nc1cc(Cl)ccc1Cl	HEK293 tox 10µM, GLP1R inv ag inconclusive (no result: ClpP mod)
O=C(c1cc([N+](=O)[O-])ccc1N1CCCCC1)N1CCCCC1	HEK293 tox inconclusive
O=[N+]([O-])c1ccc2c(c1)C(N1CCN(CCO)CC1)Cc1ccc(F)cc1S2 (centres undefined)	GLP1R inv ag inconclusive (no result: p53 reactivator)
CC(=O)Nc1ccc2[nH]ccc2c1	none (no result: p53 reactivator)
O=C(c1ccccc1NS(=O)(=O)c1ccc(Br)s1)N1CCCC1	ClpP mod 16µM, GLP1R inv ag inconclusive
COc1ccccc1C(=O)NNC(=O)c1cccc(F)c1	GLP1R inv ag 8.91µM (no result: ClpP mod)
COc1ccccc1-c1nnc(NC(=O)C(C)Sc2nncn2C)s1 (centres undefined)	none
O=C(Nc1ccc(F)c([N+](=O)[O-])c1)c1ccc2c(c1)OCCO2	none (no result: ClpP mod)
O=C(NCc1ccco1)c1cnc2sccn2c1=O	ClpP mod inconclusive
C=CCc1ccccc1OCC(O)CN1CCN(c2ccccc2OC)CC1 (centres undefined)	GLP1R inv ag inconclusive
S=C1Cc2ccccc2N1	GLP1R inv ag 1µM
c1ccc(CNc2nc(NCC3CC3)nc3cc(-c4ccccc4)sc23)cc1	HEK293 tox inconclusive, ClpP mod inconclusive, GLP1R inv ag inconclusive (no result: p53 reactivator)
C=CCn1c(C)nnc1SCC(=O)Nc1nc(C)c(C(=O)N(C)C)s1	none
Cn1c2ccccc2c(=O)c2ccc(C#CC3(O)CCCCC3)cc21	GLP1R inv ag 7.9µM (no result: p53 reactivator)
COc1ccc(Cl)cc1NC(=O)CN1Cc2ccccc2C1=O	none (no result: GLP-1R agonist, p53 reactivator)
Cc1cccc(-n2ncc3c(N4CCCc5ccccc54)ncnc32)c1	ClpP mod 32µM, p53 reactivator inconclusive
Cc1ccc(-c2nn(-c3ccccc3)cc2CO)o1	ClpP mod 32µM, p53 reactivator inconclusive
CCOc1cc(C2C3=C(CCCC3=O)OC3=C2C(=O)CCC3)cc(Br)c1OCC(=O)O	LDHA inh -33 (no result: HEK293 tox, GLP-1R agonist, ClpP mod, GLP1R inv ag, p53 reactivator)
CCc1ccc(OCc2ccc(C(=O)O)o2)cc1	GLP1R inv ag 4µM (no result: ClpP mod)
CCN(CC)CCCn1c(=S)[nH]c2ncccc2c1=O	ClpP mod 31.6µM
COc1ccc(OC)c(C(=O)NC2CCCC2)c1	none (no result: HEK293 tox, GLP-1R agonist, ClpP mod, GLP1R inv ag, p53 reactivator)
Cc1ccc2c(C)nc(N/C(N)=N/S(=O)(=O)c3ccccc3)nc2c1	ClpP mod 28.2µM
Cc1cc(NC(=O)NCc2ccccc2)c(=O)n(Cc2ccc(F)cc2)c1	none (no result: ClpP mod)
COc1cc(Cl)cc(/C=C/c2ccc3ccccc3n2)c1OC(C)=O	ClpP mod 25.1µM, GLP1R inv ag inconclusive, p53 reactivator inconclusive
Cc1cc(C)cc(-n2ncc3c2CCCC3NC(=O)c2cc(C)oc2C)c1 (centres undefined)	GLP1R inv ag 13µM (no result: ClpP mod)
Cc1cc(C)cc(-n2ncc3c2CCCC3NC(=O)c2csnn2)c1 (centres undefined)	none
